We go through 4 molecules from ChEMBL document CHEMBL1961873, “Compounds: GSK PKIS; Assays: Nanosyn kinase panel” (2012).

Assay [1] relates to Epidermal growth factor receptor (Homo sapiens), P00533 [T790M]. The following applies: at 1 µM.
Assay [2] concerns Epidermal growth factor receptor (Homo sapiens), P00533 [L858R,T790M]. As to conditions: at 0.1 µM.
The test system is the same in assay [3]. As to conditions: at 1 µM.
The target in assay [4] is Ephrin type-A receptor 2 (Homo sapiens) (UniProt P29317). The following applies: at 0.1 µM.
For assay [5] the target is unchanged. As to conditions: at 1 µM.
The target in assay [6] is T1, Ephrin type-A receptor 3 (Homo sapiens) (UniProt P29320).
T1 sequence (whole entry): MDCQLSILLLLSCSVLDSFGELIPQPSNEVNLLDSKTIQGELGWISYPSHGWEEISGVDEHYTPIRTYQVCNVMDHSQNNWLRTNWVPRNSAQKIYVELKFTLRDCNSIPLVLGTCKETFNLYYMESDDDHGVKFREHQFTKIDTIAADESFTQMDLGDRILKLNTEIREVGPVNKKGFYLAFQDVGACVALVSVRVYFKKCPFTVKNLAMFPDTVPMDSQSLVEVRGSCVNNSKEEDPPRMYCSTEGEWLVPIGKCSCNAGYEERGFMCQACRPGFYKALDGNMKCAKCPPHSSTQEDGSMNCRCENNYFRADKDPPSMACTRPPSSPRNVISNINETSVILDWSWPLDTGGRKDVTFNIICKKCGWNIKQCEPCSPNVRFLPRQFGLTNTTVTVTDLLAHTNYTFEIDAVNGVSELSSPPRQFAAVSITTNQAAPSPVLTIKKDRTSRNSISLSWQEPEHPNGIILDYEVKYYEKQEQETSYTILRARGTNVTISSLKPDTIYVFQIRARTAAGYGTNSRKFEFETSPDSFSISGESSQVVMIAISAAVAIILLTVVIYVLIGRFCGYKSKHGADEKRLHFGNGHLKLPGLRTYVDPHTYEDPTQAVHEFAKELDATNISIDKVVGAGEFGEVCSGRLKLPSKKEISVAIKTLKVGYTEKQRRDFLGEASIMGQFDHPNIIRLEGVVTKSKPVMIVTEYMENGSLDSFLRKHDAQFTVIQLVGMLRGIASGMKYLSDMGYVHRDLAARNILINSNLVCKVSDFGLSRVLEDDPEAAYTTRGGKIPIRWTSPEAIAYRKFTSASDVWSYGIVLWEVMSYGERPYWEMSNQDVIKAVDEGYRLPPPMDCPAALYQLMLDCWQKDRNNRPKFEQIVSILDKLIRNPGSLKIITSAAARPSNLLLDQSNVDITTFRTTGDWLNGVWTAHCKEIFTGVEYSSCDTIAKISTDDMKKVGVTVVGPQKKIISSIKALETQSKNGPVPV
The following applies: at 0.1 µM.

The target of assay [7] is T1, Ephrin type-A receptor 3 (Homo sapiens). As to conditions: at 1 µM.
For assay [8], the target named is Ephrin type-A receptor 4 (Homo sapiens) (UniProt P54764). As to conditions: at 0.1 µM.
For assay [9] the target is unchanged. As to conditions: at 1 µM.
For assay [10], the target named is T2, Ephrin type-B receptor 2 (Homo sapiens) (UniProt P29323).
T2 sequence (whole entry): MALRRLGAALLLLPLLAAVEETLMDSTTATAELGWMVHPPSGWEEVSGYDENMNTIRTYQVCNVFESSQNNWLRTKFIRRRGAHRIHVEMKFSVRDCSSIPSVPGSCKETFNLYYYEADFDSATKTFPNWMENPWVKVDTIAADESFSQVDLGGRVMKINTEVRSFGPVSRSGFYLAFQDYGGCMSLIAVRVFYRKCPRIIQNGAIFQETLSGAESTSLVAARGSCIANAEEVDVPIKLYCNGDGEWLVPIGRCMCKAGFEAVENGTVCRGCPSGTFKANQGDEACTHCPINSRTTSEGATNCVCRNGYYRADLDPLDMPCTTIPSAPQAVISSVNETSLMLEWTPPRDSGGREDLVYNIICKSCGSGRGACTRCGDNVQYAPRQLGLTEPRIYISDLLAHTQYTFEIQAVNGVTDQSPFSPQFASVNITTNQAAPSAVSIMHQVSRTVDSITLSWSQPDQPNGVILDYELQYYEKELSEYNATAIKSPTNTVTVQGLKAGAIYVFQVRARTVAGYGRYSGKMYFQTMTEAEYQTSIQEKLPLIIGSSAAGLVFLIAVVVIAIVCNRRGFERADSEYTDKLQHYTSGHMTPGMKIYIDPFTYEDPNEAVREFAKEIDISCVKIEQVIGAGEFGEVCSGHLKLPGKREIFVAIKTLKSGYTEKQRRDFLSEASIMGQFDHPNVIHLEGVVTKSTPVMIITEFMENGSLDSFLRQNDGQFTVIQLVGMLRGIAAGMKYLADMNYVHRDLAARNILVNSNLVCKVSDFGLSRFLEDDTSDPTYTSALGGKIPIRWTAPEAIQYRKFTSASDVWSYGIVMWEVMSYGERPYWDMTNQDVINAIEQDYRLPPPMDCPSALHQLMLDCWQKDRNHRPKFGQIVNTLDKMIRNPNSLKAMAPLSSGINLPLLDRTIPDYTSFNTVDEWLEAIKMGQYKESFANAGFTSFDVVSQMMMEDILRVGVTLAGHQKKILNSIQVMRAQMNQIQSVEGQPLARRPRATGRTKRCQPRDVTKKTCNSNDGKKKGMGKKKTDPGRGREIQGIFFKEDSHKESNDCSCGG
The following applies: at 0.1 µM.

Assay [11] addresses T2, Ephrin type-B receptor 2 (Homo sapiens). As to conditions: at 1 µM.
Assay [12] has as its target T3, Ephrin type-B receptor 3 (Homo sapiens) (UniProt P54753).
T3 sequence (whole entry): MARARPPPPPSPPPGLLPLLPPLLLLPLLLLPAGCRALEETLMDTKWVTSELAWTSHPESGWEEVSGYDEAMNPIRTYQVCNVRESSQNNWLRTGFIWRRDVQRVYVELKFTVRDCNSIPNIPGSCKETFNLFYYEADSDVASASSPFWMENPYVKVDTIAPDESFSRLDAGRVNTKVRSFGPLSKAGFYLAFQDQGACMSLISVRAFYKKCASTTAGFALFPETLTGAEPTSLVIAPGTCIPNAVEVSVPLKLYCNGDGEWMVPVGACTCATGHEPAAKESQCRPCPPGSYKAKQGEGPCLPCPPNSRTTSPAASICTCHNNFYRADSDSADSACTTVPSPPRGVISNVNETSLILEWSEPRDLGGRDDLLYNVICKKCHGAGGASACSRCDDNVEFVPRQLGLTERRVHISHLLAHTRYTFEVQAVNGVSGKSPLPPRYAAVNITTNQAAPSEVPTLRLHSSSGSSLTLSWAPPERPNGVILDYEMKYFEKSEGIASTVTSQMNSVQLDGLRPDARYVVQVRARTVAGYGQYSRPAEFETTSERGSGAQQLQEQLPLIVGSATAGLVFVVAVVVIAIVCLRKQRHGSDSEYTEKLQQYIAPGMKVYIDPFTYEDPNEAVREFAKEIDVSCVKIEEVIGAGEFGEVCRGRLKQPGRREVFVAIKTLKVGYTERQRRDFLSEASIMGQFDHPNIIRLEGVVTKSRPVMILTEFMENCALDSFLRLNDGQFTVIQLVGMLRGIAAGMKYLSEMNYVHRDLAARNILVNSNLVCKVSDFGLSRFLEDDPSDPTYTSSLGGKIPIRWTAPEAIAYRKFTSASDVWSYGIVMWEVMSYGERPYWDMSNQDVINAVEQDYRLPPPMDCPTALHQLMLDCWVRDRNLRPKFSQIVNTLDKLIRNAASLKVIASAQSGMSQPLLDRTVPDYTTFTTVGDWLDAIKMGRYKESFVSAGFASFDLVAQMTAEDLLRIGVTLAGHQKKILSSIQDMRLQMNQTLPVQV
The following applies: at 0.1 µM.

The target in assay [13] is T3, Ephrin type-B receptor 3 (Homo sapiens). As to conditions: at 1 µM.
Assay [14] has as its target T4, Ephrin type-B receptor 4 (Homo sapiens) (UniProt P54760).
T4 sequence (whole entry): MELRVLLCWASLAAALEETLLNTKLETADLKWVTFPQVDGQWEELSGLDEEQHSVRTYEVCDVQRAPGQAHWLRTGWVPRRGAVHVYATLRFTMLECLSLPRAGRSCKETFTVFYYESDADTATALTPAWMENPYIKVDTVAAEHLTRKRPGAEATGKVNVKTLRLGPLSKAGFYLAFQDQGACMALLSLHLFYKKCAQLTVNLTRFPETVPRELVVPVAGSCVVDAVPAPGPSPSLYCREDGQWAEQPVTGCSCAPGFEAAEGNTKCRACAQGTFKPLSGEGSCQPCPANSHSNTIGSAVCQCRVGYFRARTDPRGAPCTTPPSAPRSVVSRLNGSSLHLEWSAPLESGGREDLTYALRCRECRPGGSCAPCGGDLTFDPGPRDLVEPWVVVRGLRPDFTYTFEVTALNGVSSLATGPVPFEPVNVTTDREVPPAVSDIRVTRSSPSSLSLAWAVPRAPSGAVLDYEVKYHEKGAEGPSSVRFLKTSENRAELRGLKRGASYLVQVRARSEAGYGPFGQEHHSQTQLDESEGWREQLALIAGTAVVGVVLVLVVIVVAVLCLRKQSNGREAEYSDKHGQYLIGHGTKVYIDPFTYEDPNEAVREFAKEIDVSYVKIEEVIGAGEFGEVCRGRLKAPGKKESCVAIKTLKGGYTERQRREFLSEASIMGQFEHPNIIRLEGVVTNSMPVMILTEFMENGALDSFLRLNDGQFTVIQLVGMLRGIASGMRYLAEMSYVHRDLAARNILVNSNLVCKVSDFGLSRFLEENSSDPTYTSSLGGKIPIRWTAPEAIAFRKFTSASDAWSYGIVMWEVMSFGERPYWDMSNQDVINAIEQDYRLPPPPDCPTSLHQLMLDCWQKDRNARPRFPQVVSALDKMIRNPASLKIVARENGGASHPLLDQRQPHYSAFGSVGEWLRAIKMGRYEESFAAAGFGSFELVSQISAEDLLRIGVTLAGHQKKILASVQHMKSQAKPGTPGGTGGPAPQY
The following applies: at 0.1 µM.

Assay [15] deals with T4, Ephrin type-B receptor 4 (Homo sapiens). The following applies: at 1 µM.
In assay [16] the target is Receptor tyrosine-protein kinase erbB-2 (Homo sapiens) (UniProt P04626). As to conditions: at 0.1 µM.
Assay [17] has the same target. As to conditions: at 1 µM.
The target of assay [18] is Receptor tyrosine-protein kinase erbB-4 (Homo sapiens) (UniProt Q15303). As to conditions: at 0.1 µM.
Assay [19] deals with Tyrosine-protein kinase Fer (Homo sapiens) (UniProt P16591). The following applies: at 0.1 µM.
In assay [20] the target is Receptor tyrosine-protein kinase erbB-4 (Homo sapiens) (UniProt Q15303). As to conditions: at 1 µM.

Chain of Epidermal growth factor receptor (Homo sapiens), P00533 [L858R,T790M] (P00533 whole entry T790M/L858R, looked up): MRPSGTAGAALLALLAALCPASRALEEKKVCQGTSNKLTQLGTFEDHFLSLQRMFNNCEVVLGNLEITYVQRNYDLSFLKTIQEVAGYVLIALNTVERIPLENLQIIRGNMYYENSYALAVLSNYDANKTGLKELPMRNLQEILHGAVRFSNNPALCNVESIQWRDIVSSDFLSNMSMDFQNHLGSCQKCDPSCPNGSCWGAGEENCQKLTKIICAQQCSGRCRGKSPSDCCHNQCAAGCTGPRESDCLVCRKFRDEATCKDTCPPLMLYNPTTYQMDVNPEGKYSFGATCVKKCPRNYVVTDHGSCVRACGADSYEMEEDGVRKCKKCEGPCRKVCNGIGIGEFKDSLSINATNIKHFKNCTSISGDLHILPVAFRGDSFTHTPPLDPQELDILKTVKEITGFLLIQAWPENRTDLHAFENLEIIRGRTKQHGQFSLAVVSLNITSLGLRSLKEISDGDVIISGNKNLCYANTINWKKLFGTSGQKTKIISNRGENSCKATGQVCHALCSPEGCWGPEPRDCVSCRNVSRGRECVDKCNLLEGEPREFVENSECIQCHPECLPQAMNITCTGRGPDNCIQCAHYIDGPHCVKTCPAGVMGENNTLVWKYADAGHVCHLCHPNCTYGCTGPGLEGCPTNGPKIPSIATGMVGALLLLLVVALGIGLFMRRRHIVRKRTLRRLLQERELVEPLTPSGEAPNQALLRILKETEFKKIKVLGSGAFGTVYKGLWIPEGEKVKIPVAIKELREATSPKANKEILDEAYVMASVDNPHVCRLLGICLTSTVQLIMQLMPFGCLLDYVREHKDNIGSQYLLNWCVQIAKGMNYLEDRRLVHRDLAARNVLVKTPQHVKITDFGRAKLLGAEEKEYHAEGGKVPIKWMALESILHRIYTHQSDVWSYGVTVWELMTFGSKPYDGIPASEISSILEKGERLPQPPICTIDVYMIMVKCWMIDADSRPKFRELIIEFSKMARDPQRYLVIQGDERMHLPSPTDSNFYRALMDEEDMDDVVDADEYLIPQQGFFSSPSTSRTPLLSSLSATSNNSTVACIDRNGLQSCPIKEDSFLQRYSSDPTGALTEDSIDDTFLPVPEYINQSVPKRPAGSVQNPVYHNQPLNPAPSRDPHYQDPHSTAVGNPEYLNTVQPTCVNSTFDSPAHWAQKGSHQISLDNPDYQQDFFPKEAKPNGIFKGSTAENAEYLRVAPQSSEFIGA
Chain of Receptor tyrosine-protein kinase erbB-2 (Homo sapiens) (P04626 whole entry): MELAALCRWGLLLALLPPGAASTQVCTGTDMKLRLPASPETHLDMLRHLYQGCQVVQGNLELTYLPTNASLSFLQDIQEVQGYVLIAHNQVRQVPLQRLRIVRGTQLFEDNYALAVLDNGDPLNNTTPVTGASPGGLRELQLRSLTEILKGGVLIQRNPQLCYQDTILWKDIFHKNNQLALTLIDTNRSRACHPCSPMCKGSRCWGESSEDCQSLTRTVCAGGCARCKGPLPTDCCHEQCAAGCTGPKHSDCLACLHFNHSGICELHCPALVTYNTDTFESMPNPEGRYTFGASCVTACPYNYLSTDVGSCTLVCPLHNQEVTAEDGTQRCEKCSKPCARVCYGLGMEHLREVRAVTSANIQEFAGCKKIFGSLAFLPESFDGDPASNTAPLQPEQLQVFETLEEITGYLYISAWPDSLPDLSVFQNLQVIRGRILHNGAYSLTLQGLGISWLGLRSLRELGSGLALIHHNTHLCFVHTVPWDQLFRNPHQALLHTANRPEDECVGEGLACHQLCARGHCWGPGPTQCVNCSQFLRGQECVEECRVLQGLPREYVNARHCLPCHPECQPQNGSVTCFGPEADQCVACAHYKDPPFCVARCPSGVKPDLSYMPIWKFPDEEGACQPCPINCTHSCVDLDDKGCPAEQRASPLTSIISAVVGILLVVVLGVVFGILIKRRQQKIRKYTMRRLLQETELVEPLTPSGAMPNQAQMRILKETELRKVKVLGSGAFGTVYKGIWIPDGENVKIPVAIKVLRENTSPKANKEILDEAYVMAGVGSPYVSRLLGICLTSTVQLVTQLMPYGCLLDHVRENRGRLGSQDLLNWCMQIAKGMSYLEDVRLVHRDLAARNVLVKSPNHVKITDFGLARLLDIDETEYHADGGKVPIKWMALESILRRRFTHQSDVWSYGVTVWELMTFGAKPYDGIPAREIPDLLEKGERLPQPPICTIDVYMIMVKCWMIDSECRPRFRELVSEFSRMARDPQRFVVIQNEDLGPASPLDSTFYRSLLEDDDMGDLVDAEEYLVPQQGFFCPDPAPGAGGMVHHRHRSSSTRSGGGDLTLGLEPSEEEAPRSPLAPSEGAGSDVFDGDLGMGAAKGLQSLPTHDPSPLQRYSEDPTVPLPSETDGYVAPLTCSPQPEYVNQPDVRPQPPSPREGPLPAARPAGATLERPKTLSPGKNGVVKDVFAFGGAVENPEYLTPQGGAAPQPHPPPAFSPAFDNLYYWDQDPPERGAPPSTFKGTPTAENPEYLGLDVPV
Chain of Ephrin type-A receptor 2 (Homo sapiens) (P29317 whole entry): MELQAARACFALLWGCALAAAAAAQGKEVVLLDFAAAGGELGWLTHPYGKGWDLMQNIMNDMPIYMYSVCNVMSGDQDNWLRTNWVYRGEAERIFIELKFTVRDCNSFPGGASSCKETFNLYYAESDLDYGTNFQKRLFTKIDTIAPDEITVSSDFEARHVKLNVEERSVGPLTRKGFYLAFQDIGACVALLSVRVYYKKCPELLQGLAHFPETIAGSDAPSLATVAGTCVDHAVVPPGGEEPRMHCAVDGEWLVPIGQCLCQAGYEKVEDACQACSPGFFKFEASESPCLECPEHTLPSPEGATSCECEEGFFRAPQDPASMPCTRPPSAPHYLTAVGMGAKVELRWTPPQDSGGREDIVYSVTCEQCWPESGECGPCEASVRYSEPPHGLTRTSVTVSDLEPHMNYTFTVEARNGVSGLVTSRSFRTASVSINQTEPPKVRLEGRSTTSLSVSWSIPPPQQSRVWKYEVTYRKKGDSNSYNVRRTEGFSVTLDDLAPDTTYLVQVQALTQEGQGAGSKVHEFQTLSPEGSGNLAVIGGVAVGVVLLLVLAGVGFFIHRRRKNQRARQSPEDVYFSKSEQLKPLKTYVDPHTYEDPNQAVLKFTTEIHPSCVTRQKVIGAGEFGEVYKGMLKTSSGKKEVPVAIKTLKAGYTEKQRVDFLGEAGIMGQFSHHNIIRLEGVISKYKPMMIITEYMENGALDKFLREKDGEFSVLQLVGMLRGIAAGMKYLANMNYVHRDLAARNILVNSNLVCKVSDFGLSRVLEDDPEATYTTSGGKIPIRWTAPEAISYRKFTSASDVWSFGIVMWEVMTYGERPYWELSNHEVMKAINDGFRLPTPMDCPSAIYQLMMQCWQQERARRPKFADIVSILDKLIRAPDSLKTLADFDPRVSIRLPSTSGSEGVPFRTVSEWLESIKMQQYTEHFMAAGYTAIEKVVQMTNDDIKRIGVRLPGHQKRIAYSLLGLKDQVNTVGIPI
Chain of Receptor tyrosine-protein kinase erbB-4 (Homo sapiens) (Q15303 whole entry): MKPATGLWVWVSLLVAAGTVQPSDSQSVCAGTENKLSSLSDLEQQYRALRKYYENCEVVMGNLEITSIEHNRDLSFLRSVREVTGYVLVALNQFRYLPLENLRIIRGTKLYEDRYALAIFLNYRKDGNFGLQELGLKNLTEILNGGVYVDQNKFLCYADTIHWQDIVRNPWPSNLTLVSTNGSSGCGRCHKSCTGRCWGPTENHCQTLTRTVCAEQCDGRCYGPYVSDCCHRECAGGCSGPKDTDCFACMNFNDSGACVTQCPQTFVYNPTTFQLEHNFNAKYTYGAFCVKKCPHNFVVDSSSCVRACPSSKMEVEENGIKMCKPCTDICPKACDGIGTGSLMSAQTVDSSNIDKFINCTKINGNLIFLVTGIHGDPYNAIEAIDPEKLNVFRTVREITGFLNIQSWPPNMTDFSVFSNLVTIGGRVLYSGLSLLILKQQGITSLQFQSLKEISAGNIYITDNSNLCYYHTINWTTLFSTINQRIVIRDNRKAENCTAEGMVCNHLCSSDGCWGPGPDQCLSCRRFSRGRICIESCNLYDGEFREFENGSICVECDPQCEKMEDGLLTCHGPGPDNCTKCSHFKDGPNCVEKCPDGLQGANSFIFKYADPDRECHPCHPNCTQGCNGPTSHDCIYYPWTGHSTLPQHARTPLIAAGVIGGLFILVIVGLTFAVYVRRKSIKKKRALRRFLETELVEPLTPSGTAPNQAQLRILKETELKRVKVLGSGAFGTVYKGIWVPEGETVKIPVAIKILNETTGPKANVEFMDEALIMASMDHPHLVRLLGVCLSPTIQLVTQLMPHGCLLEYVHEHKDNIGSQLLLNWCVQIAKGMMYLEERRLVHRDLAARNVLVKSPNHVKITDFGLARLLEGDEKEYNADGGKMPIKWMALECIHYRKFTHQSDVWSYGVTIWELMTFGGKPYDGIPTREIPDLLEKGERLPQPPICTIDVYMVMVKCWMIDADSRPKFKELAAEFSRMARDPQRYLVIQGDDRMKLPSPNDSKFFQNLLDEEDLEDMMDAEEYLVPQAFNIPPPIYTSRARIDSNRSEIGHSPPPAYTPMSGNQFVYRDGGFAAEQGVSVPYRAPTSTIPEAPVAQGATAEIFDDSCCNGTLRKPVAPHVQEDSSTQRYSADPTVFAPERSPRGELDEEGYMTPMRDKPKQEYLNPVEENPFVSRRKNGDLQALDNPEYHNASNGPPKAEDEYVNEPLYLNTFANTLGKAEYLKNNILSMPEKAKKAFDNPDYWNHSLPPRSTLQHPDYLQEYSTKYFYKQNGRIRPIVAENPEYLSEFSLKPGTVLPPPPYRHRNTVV

Take `COC(=O)Nc1nc2ccc(Sc3ccc(NC(=O)Nc4cc(C(F)(F)F)ccc4F)cc3)cc2[nH]1`: the inhibition (in general, the change of the read-out against control, counted positive when it falls) in assay [1] is 0.47%; in [2], 4.21%; in assay [3], 1.97%; in assay [4], 25.8%; in [5] it was 89.6%; in assay [6], 9.91%. Moreover, the inhibition in [7] amounted to 34.5%; in [8], 49.5%; in assay [9], 81.6%; in assay [10], 43.4%; in [11], 79.9%; in [12], 3.25%. Moreover, the inhibition in [13] worked out at 11.3%; in assay [14] it was 6.3%; in assay [15], 57.2%; in assay [16], 0.24%; in [17], 1.41%; in assay [18] it was 1.95%. For the same molecule, the inhibition in assay [19] stood at 1.93%.

Consider `CN(C)c1ccc2c(c1)/C(=C/Nc1ccc(S(N)(=O)=O)cc1)C(=O)N2`, for which the inhibition was 0.66% in [1]; 0.14% in [2]; 6.28% in assay [3]; -2.54% in assay [4]; -2.52% in [5]; 2.63% in [6]. The inhibition was 3.13% in assay [7]; -0.17% in assay [8]; 1.13% in [9]; 3.5% in assay [10]; 5.77% in assay [11]; 4.11% in [12]. Further, the inhibition in assay [13] worked out at 1.83%; in [14] it was 2.11%; in [15], 3.08%; in assay [16] it was 0.32%; in [17], 3.44%; in assay [18] it was 4.88%. The inhibition in [20] is 7.65%; in [19], 2.36%.

With `COc1cc2ncn(-c3cc(OCCc4ccccc4)c(C(N)=O)s3)c2cc1OC`, the inhibition in assay [1] is 0.49%; in assay [2], 0.55%; in assay [3], 4.9%; in assay [4], 1.97%; in [5], 0.66%; in assay [6], 3.06%. For the same molecule, the inhibition was determined as 4.07% in [7]; 4.63% in assay [8]; 3.61% in assay [9]; 3.87% in [10]; 6.52% in assay [11]; 2.67% in [12]. The inhibition in assay [13] was 2.11%; in [14], 2.03%; in assay [15], 2.56%; in assay [16] it was 2.58%; in assay [17] it was 2.47%; in assay [18], 13.8%. For the same molecule, the figures for the inhibition in assay [20] and in [19] were 13.1% and 4.91%, respectively.

With `COc1cccc(/C=N/Nc2ncnc3c2cnn3-c2cccc(OC)c2)c1`, the inhibition was 2.12% in [1]; 2.14% in assay [2]; 2.04% in [3]; -1.3% in [4]; -1.94% in [5]; 1.72% in assay [6]. Also, the inhibition was 3.83% in assay [7]; 6.9% in assay [8]; 9.69% in assay [9]; 8.19% in assay [10]; 5.8% in assay [11]; 1.82% in assay [12]. The inhibition in assay [13] stood at 3.68%; in assay [14], 0.66%; in [15] it was 1.2%; in assay [16], 0.2%; in assay [17] it was 5.67%; in assay [18] it was 5.57%. The inhibition in assay [20] is 10%; in [19], -0.09%.
